Bioassay records (PubChem)
This is a sample that favours compounds with a hit; in the whole collection about 6.2% have one here.
AHR activator: activators of human aryl hydrocarbon receptor; P35869; AHR-responsive luciferase reporter cells, luminescence; activation, % at 5 µM; actives 2.5% (n = 320,000); AID 2796; in the data active = activation above about 47%;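 also: 0% = vehicle wells and 100% = reference agonist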
SUMO Mot1 rescue: inhibitors of SUMOylation pathway: yeast Mot1-301 growth rescue; actives 1% (n = 320,000); S. cerevisiae Mot1-301 growth rescue, ATP luminescence, 38.5C; percent above DMSO median, 100 means doubled; AID 2716; growth rescue, % at 18.8 µM;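 active = every valid replicate shows activation above 250% relative to neutral control wells; inactive = the rest, any valid replicate at or below 250%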;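 also: OY570 slx delta 5 strain wells were the positive control but not used for scaling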
Cardio protect: modulators protecting cardiomyocytes from myocardial damage; actives 0.63% (n = 360,000); H9c2 cardiomyocytes, H2O2 injury protection, ATPLite, 2 h; protection from H2O2 cell death, % at 20 µM; AID 588492;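 active = compounds giving at least 50% protection of heart cells from peroxide-induced death in the single-dose screen, raw or plate-pattern-corrected value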;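 also: 0% = DMSO wells with peroxide and 100% = DMSO wells without peroxide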
AI-2 QS mod: modulates the Vibrio harveyi AI-2 quorum sensing system. Vibrio harveyi JMH597 AI-2 luminescence/OD600 ratio, 9 h; hits give low values; strain lacks LuxN and CqsS sensors; 0 = neutral-control median. activity change, % at 7.5 µM. actives 0.4% (n = 300,000); in the data active = activity change below about -75%, passing the limit was not always enough;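 also: luminescence divided by OD600 gain over 9 h not by final OD600 alone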
GRIN3A LBD mod: NR3A (human) ligand-binding domain modulation. NR3A LBD differential scanning fluorimetry, Tm shift; 0% = protein alone, 100% = glycine-bound protein. Tm shift relative to glycine control, % at 25 µM. actives 2.5% (n = 340,000);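 active = melting temperature shift of at least 10% of the positive control shift, at one fixed dose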
NTR1 agonist: activates human neurotensin receptor 1. actives 0.17% (n = 330,000). AID 493036. activation, % at 20 µM. NTR1-U2OS beta-arrestin-GFP spot imaging, agonist mode;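 active = activation at or above 40% of the spot to cytoplasm intensity ratio, with at least 20 cells analyzed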;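 also: 0% = DMSO without peptide and 100% = 100 nM NTR1 peptide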
Target sequence (P30989 whole entry, looked up): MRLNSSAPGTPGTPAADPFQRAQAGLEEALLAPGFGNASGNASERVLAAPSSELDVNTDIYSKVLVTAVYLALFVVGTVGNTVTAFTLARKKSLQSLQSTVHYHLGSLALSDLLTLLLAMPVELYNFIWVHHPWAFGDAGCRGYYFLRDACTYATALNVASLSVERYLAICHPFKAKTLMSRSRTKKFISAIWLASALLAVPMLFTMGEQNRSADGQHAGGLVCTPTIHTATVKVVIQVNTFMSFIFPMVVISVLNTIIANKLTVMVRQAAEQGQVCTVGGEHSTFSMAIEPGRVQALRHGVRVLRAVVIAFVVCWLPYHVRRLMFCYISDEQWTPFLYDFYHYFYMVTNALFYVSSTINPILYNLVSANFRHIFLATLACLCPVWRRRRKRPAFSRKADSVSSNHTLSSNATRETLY
* marks the source's active call; other numbers are inactive results.

For c1ccc2c(c1)[nH]c1c(N3CCC4(CC3)OCCO4)ncnc12 the results were AHR activator 66*, SUMO Mot1 rescue 25, Cardio protect -19, AI-2 QS mod 6, GRIN3A LBD mod -1 and NTR1 agonist 2.
For Cc1nc(-c2cccnc2)sc1C(=O)Nc1ccc(F)cc1F the results were AHR activator 8, SUMO Mot1 rescue 4, Cardio protect 1, AI-2 QS mod 8, GRIN3A LBD mod 2 and NTR1 agonist -3.
`Cc1cc(NC(=O)c2c([N+](=O)[O-])c(C)nn2C)no1` gave AHR activator 70*, SUMO Mot1 rescue 13, Cardio protect 5, AI-2 QS mod 11, GRIN3A LBD mod -3 and NTR1 agonist 0.
`CCCc1nc2ccc(C)cn2c1Cc1ccc(C)cc1` gave Cardio protect -4.
For C=CC[C@@H](CC(=O)N[C@H](CO)Cc1ccccc1)C(=O)N[C@@H](COC(=O)[C@@H](CC=C)CC(=O)OC(C)(C)C)Cc1ccccc1 the results were AHR activator -1, SUMO Mot1 rescue -13, Cardio protect 63*, GRIN3A LBD mod -4 and NTR1 agonist 7.
CC(=O)Nc1nccc(-c2cc(-c3ccccc3)no2)n1 was read as AHR activator 50*, SUMO Mot1 rescue -15, AI-2 QS mod 8, GRIN3A LBD mod -1 and NTR1 agonist 3.
For Cc1ccc(CC(=O)Nc2ccc(S(=O)(=O)Nc3ncccn3)cc2)cc1 the results were AHR activator 0, SUMO Mot1 rescue -9, Cardio protect 1, AI-2 QS mod -92*, GRIN3A LBD mod -1 and NTR1 agonist -1.
Screening COc1ccc(N=c2oc3c(OC)cccc3cc2C(=O)NCc2ccco2)cc1OC returned AHR activator 3, SUMO Mot1 rescue 3, Cardio protect 52*, GRIN3A LBD mod 2 and NTR1 agonist 8.
COc1cc(-c2nc3ccccc3s2)ccc1O was read as AHR activator 48*, SUMO Mot1 rescue 23, Cardio protect -9, AI-2 QS mod 1, GRIN3A LBD mod 9 and NTR1 agonist 2.
Cc1ccc2cc3c(NC(=O)C(C)C)nn(C)c3nc2c1 was read as AHR activator 66*, SUMO Mot1 rescue -7, Cardio protect 7, AI-2 QS mod 14, GRIN3A LBD mod -1 and NTR1 agonist 2.
For O=C(N/N=C/c1ccncc1)c1cccc(N/N=C/c2ccncc2)c1 the results were AHR activator 44, SUMO Mot1 rescue -6, Cardio protect 32, AI-2 QS mod 6, GRIN3A LBD mod 9 and NTR1 agonist 1.
Clc1ccc(CSc2ccc(-c3ccccn3)nn2)cc1 was read as AHR activator 4, SUMO Mot1 rescue -27, Cardio protect 47, AI-2 QS mod 12, GRIN3A LBD mod 0 and NTR1 agonist 2.
`O=C(NC1CCN(Cc2ccccc2)CC1)c1cccc(S(=O)(=O)Nc2ccc(SC(F)F)cc2)c1` gave AHR activator 0, SUMO Mot1 rescue 7, Cardio protect -18, GRIN3A LBD mod 2 and NTR1 agonist 3.
`CCOc1ncccc1C(=O)N=c1sccn1C` gave AHR activator 60*, SUMO Mot1 rescue -16, Cardio protect -2, AI-2 QS mod 26, GRIN3A LBD mod 0 and NTR1 agonist -1.
`COc1ccc(C)cc1NS(=O)(=O)c1ccc2c(c1)N(C)CCO2` gave AHR activator 11, SUMO Mot1 rescue -16, Cardio protect -7, AI-2 QS mod 9, GRIN3A LBD mod 18* and NTR1 agonist 1.
`CCN(C(=O)COC(=O)C1CCN(S(=O)(=O)c2c(Cl)cccc2Cl)CC1)C1CCCCC1` gave AHR activator 0, SUMO Mot1 rescue 1, Cardio protect -2, AI-2 QS mod 44, GRIN3A LBD mod 1 and NTR1 agonist 2.
COc1ccc(-c2cn3c4c(sc3n2)CCCC4)cc1 was read as AHR activator 68*, SUMO Mot1 rescue 6, Cardio protect -22, AI-2 QS mod 9, GRIN3A LBD mod 1 and NTR1 agonist 4.
`O=C1NC(c2cccc(OCc3ccccc3)c2)Nc2ccccc21` (stereo not drawn) gave Cardio protect -6 and GRIN3A LBD mod 13*.
Screening O=C(N/N=C\c1ccc(F)cc1)c1cc(OCC(F)(F)F)ccc1OCC(F)(F)F returned AHR activator 3, Cardio protect -5, AI-2 QS mod 31, GRIN3A LBD mod -8 and NTR1 agonist 3.
Screening COc1ccccc1Nc1ccc(NS(=O)(=O)c2ccc(C(C)=O)cc2)cc1 returned AHR activator 6, SUMO Mot1 rescue -2, Cardio protect -11, AI-2 QS mod 32, GRIN3A LBD mod 2 and NTR1 agonist 1.
Screening CC(C)c1c(C(=O)N/N=C/c2ccc(OCc3ccc(F)cc3)cc2)nnn1-c1nonc1N returned AHR activator 1, SUMO Mot1 rescue -10, Cardio protect -6, AI-2 QS mod 7, GRIN3A LBD mod 29* and NTR1 agonist 8.
`CCN(CC)c1nc2ccccc2c(N)c1-c1ccccc1` gave AHR activator 55*, SUMO Mot1 rescue 5, Cardio protect -20, AI-2 QS mod 20, GRIN3A LBD mod 0 and NTR1 agonist 0.
For O=[N+]([O-])c1cccc(C2(O)COc3ccccc3O2)c1 (stereo not drawn) the results were AHR activator 1, SUMO Mot1 rescue -5, Cardio protect -4, AI-2 QS mod -2, GRIN3A LBD mod 0 and NTR1 agonist -1.
Screening C[C@H](CO)N1C[C@H](C)[C@@H](CN(C)C(=O)Nc2ccc(C(F)(F)F)cc2)Oc2ccc(NC(=O)Cn3cnnn3)cc2C1=O returned AHR activator -1, SUMO Mot1 rescue 3, Cardio protect 7, GRIN3A LBD mod -1 and NTR1 agonist -2.
Screening O=C(NCCN1C(=O)S/C(=C\c2ccccc2)C1=O)C1CCN(S(=O)(=O)c2cccs2)CC1 returned AHR activator -3, SUMO Mot1 rescue 360, Cardio protect -21, AI-2 QS mod 23, GRIN3A LBD mod 15* and NTR1 agonist 2.
Screening CCCCn1c(N)c(N(C(=O)CSc2nnnn2-c2ccccc2C)C2CCCC2)c(=O)[nH]c1=O returned Cardio protect 0, GRIN3A LBD mod -2 and NTR1 agonist 0.
N#CCSc1nc2ccccc2o1 was read as AHR activator 0, SUMO Mot1 rescue 10, Cardio protect 4, AI-2 QS mod 15, GRIN3A LBD mod 1 and NTR1 agonist 0.
